This is a sample that favours compounds with a hit; in the whole collection about 2.8% have one here.
DRV1 agonist = qHTS for Agonists of Human Resolvin D1 Receptor DRV1; CHO-K1 GPR32 beta-arrestin PathHunter luminescence, 90 min; zero percent set by DMSO-only wells; activation, % at 76.9 µM; actives 2.5% (n = 48,000); AID 1346428, 2018;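 active = activation of at least 60% and not above a set upper limit, about 1 call in 100 departs from these limits; inconclusive = activation of 40% to 60%, or above that upper limit; inactive = activation under 40%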; note: 0% is about no effect
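PathHunter enzyme-fragment complementation, CHO-K1 GPR32 stable line; 2,500 cells/well, overnight attach; cpd 90 min 37 °C 5% CO2; detection reagent 1 h RT; chemiluminescence. DMSO = EC0.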
FH mod = Identification of activators of human fumarate hydratase by quantitative high-throughput screening | Fumarate hydratase, mitochondrial (Homo sapiens), P07954 | FH coupled MDH/diaphorase resazurin fluorescence, 15 min | Potency, µM (titrated, usually from 79.9 µM), for inactives: at the top dose activity change, negative = inhibition, hits mostly inhibitors | actives 0.22% (n = 54,000) | AID 1347055, 2019; note: potency is the fitted concentration of half-maximal effect; % is set by controls: 0 for no effect and ±100 for the full control effect; the screen sought activators but most active calls are inhibition curves; nearly all actives have a fitted effect of over 45% in size
GALC G270D act = A Novel Cell-Based Assay to Identify Small Molecules for B -Galactocerebrosidase; 145M-Twi-hGALC-G270D cells (Twitcher mouse brain line with human GALC G270D), HMU-beta-Gal fluorescence, 48 h; Potency, µM (top dose mostly 57.5 µM), most hits filed as activators; actives 0.1% (n = 45,000); note: potency is the fitted concentration of half-maximal effect; 0% is about no effect; nearly all actives have a fitted effect of over 65% in size
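Mutant human GALC (G270D), stably expressed in a Twitcher mouse brain cell line lacking endogenous GALC, is measured in live-treated cells via 6-hexadecanoylamino-4-methylumbelliferyl-β-galactoside hydrolysis (0.1 mM final, pH 5.2) with fluorescent detection.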
B2AR arrestin ag = qHTS assay of beta-arrestin-biased ligands of beta2-adrenergic receptor: NCGC Sytravon Library Screen; HTLA Tango cells, beta-arrestin recruitment, luciferase luminescence, 18 h; Potency, µM (top dose mostly 46.1 µM), usual class: activators; 44,000 tested, under 10 active; AID 1347077, 2019;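 note: potency is the fitted concentration of half-maximal effect; 0% = DMSO and full agonism = EC100 isoproterenol or metaproterenol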
Target sequence (P07550 whole entry, looked up): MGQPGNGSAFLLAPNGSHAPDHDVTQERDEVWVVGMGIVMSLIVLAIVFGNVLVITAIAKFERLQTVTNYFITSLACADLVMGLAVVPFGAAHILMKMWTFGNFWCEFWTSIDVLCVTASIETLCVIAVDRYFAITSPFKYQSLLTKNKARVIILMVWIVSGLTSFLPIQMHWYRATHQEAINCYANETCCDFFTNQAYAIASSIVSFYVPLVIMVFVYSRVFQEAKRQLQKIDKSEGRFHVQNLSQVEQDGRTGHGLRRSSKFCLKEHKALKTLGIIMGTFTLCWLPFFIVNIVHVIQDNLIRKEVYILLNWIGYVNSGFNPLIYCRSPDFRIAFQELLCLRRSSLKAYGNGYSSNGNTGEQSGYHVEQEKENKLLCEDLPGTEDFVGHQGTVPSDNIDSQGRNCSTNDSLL
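Luminescence read-out: arrestin recruitment to recombinant beta2-AR releases tTA, inducing luciferase. Cells exposed 18 hr at 37 degrees C to up to 46 microM compound; %Activity from corrected signal, concentration-response curves classified by r2, magnitude and efficacy.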
The depositor's hits bear a star; ! = a repeat was not active; [ ] = dose if it differs, or a comment. Unless noted, calls come from the whole dose curve; as a rule, active = well fitted curve in the direction sought with a large enough effect; inconclusive = small, poorly fitted or top-dose-only effect, or another doubt; inactive = no such curve, though single readings can be large; an effect the other way counts as inactive or inconclusive.

COc1ccc(Cn2ccc3nc(C)c(C(=O)NCc4ccc(C)cc4)cc3c2=O)cc1 was read as DRV1 agonist 41, FH mod 2%, GALC G270D act inactive and B2AR arrestin ag inactive.
`COC(=O)C1=C(C)NC(C)=C(C(=O)OCCc2ccc(N3CCN(C(c4ccccc4)c4ccccc4)CC3)cc2)C1c1cccc([N+](=O)[O-])c1` (stereo not drawn) gave DRV1 agonist 0, FH mod -8%[53.3 µM] and GALC G270D act inactive.
For CCc1ccc2[nH]cc(S(=O)(=O)c3ccc(C(C)C)cc3)c(=O)c2c1 the results were DRV1 agonist 65*, FH mod 10%, GALC G270D act inactive and B2AR arrestin ag inactive.
CCOC(=O)c1c(NC(=O)c2ccc(S(=O)(=O)N3CCC(C)CC3)cc2)sc2c1CCN(C(C)C)C2 was read as DRV1 agonist 78*, FH mod -10%, GALC G270D act inactive and B2AR arrestin ag inactive.
For COc1ccc(CCNS(=O)(=O)c2ccc(F)c(C(=O)Nc3ccc(Cl)cc3)c2)cc1OC the results were DRV1 agonist 64*, FH mod -26%, GALC G270D act inactive and B2AR arrestin ag inactive.
Screening COCCCn1c(SCc2ccccc2F)nc2c(sc3ccccc32)c1=O returned DRV1 agonist 2, FH mod -29%, GALC G270D act 32µM* and B2AR arrestin ag inactive.
COc1ccccc1N(CC(=O)NCCSCc1ccccc1Cl)S(C)(=O)=O was read as DRV1 agonist 21, FH mod 2%, GALC G270D act inactive and B2AR arrestin ag inactive.
For Cc1nn(Cc2ccc(Cl)cc2)c(C)c1NC(=O)c1noc2c1CCc1ccccc1-2 the results were DRV1 agonist 107* and B2AR arrestin ag inactive.
Screening CCOc1ccc(NC(=O)c2sc3ccccc3c2Cl)cc1 returned DRV1 agonist 70* and B2AR arrestin ag inactive.
Screening CCCc1cc(C)[nH]c(=O)c1CNC(=O)c1cc(-c2ccc(N3CCN(C(C)C)CC3)nc2)cc2c1cnn2C(C)C returned FH mod -3%.
`CCc1ccc(/C=C2/SC(=S)NC2=O)cc1` gave DRV1 agonist 7 and FH mod 16µM*.
For CC1=CC(=O)c2ccccc2C1=O the results were DRV1 agonist 62*, FH mod inconclusive and GALC G270D act inactive.
C=C(CCC1C(C)(O)CCC2C(C)(C)C(O)CCC12C)C(O)CO (stereo not drawn) was read as FH mod -13%[53.3 µM].
Screening Cc1nc(-c2ccc(S(=O)(=O)NCc3ccc(F)cc3)cc2)co1 returned DRV1 agonist inconclusive, FH mod 4%, GALC G270D act inactive and B2AR arrestin ag inactive.
`COc1ccc(C(=O)NCCn2cc(SCC(=O)Nc3ccc4c(c3)OCCO4)c3ccccc32)cc1OC` gave DRV1 agonist 34, FH mod inconclusive, GALC G270D act inactive and B2AR arrestin ag inactive.
`Cc1ccc(CCNC(=O)c2cc3ccccn3n2)cc1` gave DRV1 agonist 111* and B2AR arrestin ag inactive.
O=C(c1ccc(F)cc1)C1CCN(CCn2c(=S)[nH]c3ccccc3c2=O)CC1 was read as DRV1 agonist 68*, FH mod 6%[53.3 µM] and GALC G270D act inactive.
`C/C(=N\O)[C@@H](C)NCC(C)(C)CN[C@H](C)/C(C)=N/O` gave DRV1 agonist 118*, FH mod 2%[53.3 µM] and GALC G270D act inactive.
For CN(C1CCCCC1)S(=O)(=O)c1ccc(C(=O)Nc2sc3c(c2C(N)=O)CC(C)(C)NC3(C)C)cc1 the results were DRV1 agonist 118*, FH mod -6%, GALC G270D act inactive and B2AR arrestin ag inactive.
For CC1CC2(O)OC(=O)C3=C2C(CCC3)[C@@]12C[C@@H](c1ccoc1)OC2=O (stereo partly drawn) the results were FH mod -1%[53.3 µM].
`CC1CCCN(C(=O)c2cc3c(Cl)nc4ccccc4c3s2)C1` (stereo not drawn) gave DRV1 agonist 108*, FH mod -25%, GALC G270D act inactive and B2AR arrestin ag inactive.
Cc1ccc(-c2nc3scc(CCNS(=O)(=O)c4ccc(F)c(C)c4)n3n2)cc1 was read as DRV1 agonist 20, FH mod -13%, GALC G270D act inactive and B2AR arrestin ag inactive.
Screening Cc1cccc(NC(=O)CSc2nc3ccc(NC(=O)c4ccccc4)cc3s2)c1 returned DRV1 agonist 60*, FH mod 3%, GALC G270D act inactive and B2AR arrestin ag inactive.
`COc1ccc(Nc2c(-c3cccc(O)c3)nc3cnccn23)cc1` gave DRV1 agonist -20, FH mod -28%, GALC G270D act inactive and B2AR arrestin ag inactive.
Screening Cc1cc2n(n1)CCCN2C(=O)Nc1ccc(Cl)cc1 returned DRV1 agonist 108*, FH mod -7%, GALC G270D act inactive and B2AR arrestin ag inactive.
Screening O=C(Nc1ccc(F)c(Cl)c1)C1CCCN1S(=O)(=O)c1ccc(F)cc1 (stereo not drawn) returned DRV1 agonist 83*, FH mod -5%, GALC G270D act inactive and B2AR arrestin ag inactive.
For C/C=C(\C)C(=O)O[C@H]1C[C@](C)(O)[C@H]2CC=C(C)[C@H]2[C@@H]2OC(=O)[C@H](C)[C@H]21 the results were FH mod -2%[53.3 µM].
Screening NC(=O)c1cccc(-c2cc(O)cc(OC(=O)NC3CCCCC3)c2)c1 returned FH mod 1%[53.3 µM].
Screening CC1(C(=O)O)CCCC2(C)C3CCC4CC3(CCC12)CC4(O)CO (stereo not drawn) returned FH mod 1%[53.3 µM].
C[C@@H]1C[C@H]2OC(=O)[C@@]3(C)CCC[C@](C)(C23)[C@@]1(O)CCC1=CC(=O)OC1O (stereo partly drawn) was read as FH mod 5%[53.3 µM].
For COc1ccc(CCNc2ncnc3c2cnn3-c2ccc(C)c(Cl)c2)cc1 the results were DRV1 agonist inconclusive, FH mod -15%, GALC G270D act inactive and B2AR arrestin ag inactive.
`Cc1ccc(NC(=O)CSc2c3c(nc4ccccc24)CCCC3)cc1F` gave DRV1 agonist 65*, FH mod -21%, GALC G270D act inactive and B2AR arrestin ag inactive.
O=C(Nc1ccc(Br)cc1)c1ccc(F)c(S(=O)(=O)NC2CCCCCC2)c1 was read as DRV1 agonist 8, FH mod inconclusive, GALC G270D act inactive and B2AR arrestin ag inactive.
